Most compounds without a hit are left out; they make up all but 18% or so of the library.
TDP1 cell CPT – qHTS for Inhibitors of human tyrosyl-DNA phosphodiesterase 1 (TDP1): qHTS in cells in presence of CPT; chicken DT40 Tdp1-/-;hTDP1 cells + 20 nM CPT, ATP luminescence, 48 h; Potency, µM (titrated, usually from 46.2 µM), without a hit: top-dose activity change, negative = growth inhibition, most hits filed as inhibitors; 420,000 tested, 12% active; note: potency is the fitted concentration of half-maximal effect; % is set by controls: 0 for no effect and ±100 for the full control effect; nearly all actives have a fitted effect of over 55% in size
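Chicken DT40 Tdp1-/- cells stably complemented with human TDP1 were seeded at 400 cells/well in medium containing 20 nM camptothecin, exposed to pin-transferred compounds, and grown at 37 °C for at least 48 hr. Viability was read as ATP luminescence.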
IL-1B inflam inh – qHTS for Inhibitors of Inflammasome Signaling: IL-1-beta AlphaLISA Primary Screen | THP-1 LPS/ATP IL-1B secretion, AlphaLISA, 16 h; stronger effect = lower value | 360,000 tested, 4.7% active | activity change, % at 57.5 µM | AID 743279, 2014; in the data active = activity change below about -50%; inconclusive = mostly about -30% to -49%; note: % is set by controls: 0 for no effect and ±100 for the full control effect
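THP-1 cells pretreated 1 hr with compounds (up to 57.5 uM final), then stimulated with LPS (250 ng/mL final) plus ATP (1.25 mM final); secreted IL-1B measured by AlphaLISA after 16 hr, decreased signal indicating inhibition.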
TGFb SMAD3 inh – qHTS for Inhibitors of TGF-b. 410,000 tested, 1.2% active. Potency, µM (series often up to 46.1 µM), inactives show top-dose activity, negative = inhibition, most hits filed as inhibitors. HepG2 CAGA-GFP TGF-b/SMAD3 reporter, GFP fluorescence, 18 h; TGF-beta stimulated, 500 pg/mL final; note: potency is the fitted concentration of half-maximal effect; % is set by controls: 0 for no effect and ±100 for the full control effect; nearly all actives have a fitted effect of over 65% in size
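Inhibition was scored as loss of TGF-beta-induced (500 pg/mL final, 18 hours, 37 degrees C) GFP in HEPG2 cells carrying a CAGA-GFP reporter, in DMEM with 1% FBS. Well GFP was summed per cell; Activity was normalised to unstimulated and stimulated DMSO wells, then concentration-response fitting.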
DT40 TDP1 no CPT – qHTS for Inhibitors of human tyrosyl-DNA phosphodiesterase 1 (TDP1): qHTS in cells in absence of CPT; DT40 Tdp1-/- hTDP1 cells, no CPT, ATP luminescence, 48 h; Potency, µM (titrated, usually from 46.2 µM), for the others: at the highest dose activity change, negative = growth inhibition, hits mostly inhibitors; 420,000 tested, 15% active; AID 686978, 2013; note: potency is the fitted concentration of half-maximal effect; % is set by controls: 0 for no effect and ±100 for the full control effect; nearly all actives have a fitted effect of over 55% in size
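Growth kinetics read by CellTiter-Glo luminescence after ≥48 hr at 37 °C. Cells: DT40 Tdp1-/- stably carrying human TDP1, 400 per well, compound exposure in the absence of CPT (DMSO vehicle).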
TDP1 block – qHTS Assay for Inhibitors of Tyrosyl-DNA Phosphodiesterase (TDP1) | Tyrosyl-DNA phosphodiesterase 1 (Homo sapiens), Q9NUW8 | recombinant TDP1, AlphaScreen DNA substrate cleavage | Potency, µM (titrated, usually from 130 µM), for inactives: top-dose activity change, negative = inhibition, usual class: inhibitors | 350,000 tested, 0.28% active | AID 485290, 2010; note: potency is the fitted concentration of half-maximal effect; % is set by controls: 0 for no effect and ±100 for the full control effect; nearly all actives have a fitted effect of over 40% in size
Target sequence (Q9NUW8 whole entry, looked up): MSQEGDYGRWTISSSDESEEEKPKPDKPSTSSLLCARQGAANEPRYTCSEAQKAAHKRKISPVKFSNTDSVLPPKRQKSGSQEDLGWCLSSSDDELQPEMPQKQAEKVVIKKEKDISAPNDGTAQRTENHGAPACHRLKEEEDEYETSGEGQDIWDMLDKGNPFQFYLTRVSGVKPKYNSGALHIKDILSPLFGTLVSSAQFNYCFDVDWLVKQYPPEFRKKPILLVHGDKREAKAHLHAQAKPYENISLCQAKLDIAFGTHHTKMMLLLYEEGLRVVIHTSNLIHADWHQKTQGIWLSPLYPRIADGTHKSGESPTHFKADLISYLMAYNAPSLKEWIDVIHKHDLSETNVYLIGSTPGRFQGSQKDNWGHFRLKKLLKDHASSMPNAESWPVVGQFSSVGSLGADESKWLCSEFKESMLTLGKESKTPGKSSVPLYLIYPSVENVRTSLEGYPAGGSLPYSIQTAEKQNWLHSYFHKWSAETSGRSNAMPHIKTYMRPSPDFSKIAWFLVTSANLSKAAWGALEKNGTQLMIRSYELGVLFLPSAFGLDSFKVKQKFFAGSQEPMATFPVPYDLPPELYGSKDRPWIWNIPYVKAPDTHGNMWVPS
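E. coli-derived human Tdp1, 1 nM final. Cpd preinc 15 min RT; substrate 15 nM final, 5 min RT; AS bead mix 10 ug/ml final, 10 min RT. Signal loss = tyrosine-FITC cleavage. No-enzyme wells = max signal.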
HepG2 tox – qHTS for Inhibitors of TGF-b: Cytotox Counterscreen. HepG2 CAGA-GFP viability, ATP luminescence, 18 h. Potency, µM (doses to about 46.1 µM), for inactives: at the highest dose activity change, negative = cytotoxicity, actives largely listed as cytotoxic. 410,000 tested, 0.76% active; note: potency is the fitted concentration of half-maximal effect
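CellTiter-Glo luminescence gave cytotoxicity after 18 hours at 37 degrees C. The cells were HepG2 CAGA-GFP in 1% FBS DMEM, stimulated with 500 pg/mL TGF-beta after compound addition. %Activity was normalised to no-cell wells (complete cell-killing) and DMSO (no toxicity), and curves were fitted and classified.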
Numbers without * were called inactive; ? = inconclusive; / = no result given; ! = a repeat was not active; [ ] = another dose, or the depositor's remark. Unless noted, calls come from the whole dose curve; as a rule, active = well fitted curve in the direction sought with a large enough effect; inconclusive = small, poorly fitted or top-dose-only effect, or another doubt; inactive = no such curve, though single readings can be large; an effect the other way counts as inactive or inconclusive.

SMILES | TDP1 cell CPT | IL-1B inflam inh | TGFb SMAD3 inh | DT40 TDP1 no CPT | TDP1 block | HepG2 tox
O=C(NCCC(F)(F)F)C1Cc2c(-c3ccc(Cl)cc3)ccnc2O1 (configuration not stated) | ? | -8 | 5% | ? | / | -4%
CCOC(=O)/C(=N\Nc1ncnc2ccccc12)c1ccc(C)cc1 | 2% | 12 | -15% | -18% | / | -11%
COc1ccc2c(c1)c(C(=O)N/N=C/c1cccc(O)c1)c(C)n2C | 18µM* | -9 | -12% | 10µM* | 6% | 16%
COc1ccc(NC(=O)C[C@H]2C(=O)N(Cc3ccccc3)C[C@@H]2c2ccc(OC)cc2)cc1 | -5% | 5 | 0% | 6% | / | -6%
[N-]=[N+]=NCC/C=C\C1NS(=O)(=O)OCC1O (configuration not stated) | ? | 28 | 7% | -16% | / | 0%
Cc1ccc2cc(CN(Cc3cccs3)Cc3nnnn3CC3CCCO3)c(=O)[nH]c2c1C (configuration not stated) | ? | 12 | 2% | 18µM* | 2% | 5%
CCCNC(=O)c1ccc2c(c1)nc(C)n2-c1cccc(C)c1 | 16µM*! | -30 | -28% | ? | 0% | -3%
CC[C@@]12C(=O)N(c3cccc(Cl)c3)C(=O)N1[C@H](c1ccc(Br)cc1)[C@@H]1C(=O)N(C(C)(C)C)C(=O)[C@@H]12 | 26µM* | -25 | -22% | 16µM* | 0% | -3%
CC1CCCN(C(=O)COC(=O)CNC(=O)c2ccc(Br)cc2)C1 (configuration not stated) | 16% | -10 | 12% | 5% | / | -4%
O=c1[nH]c(C2CCCN(S(=O)(=O)Cc3ccccc3)C2)nc2c1nnn2Cc1cccc(Cl)c1 (configuration not stated) | -4% | 0 | 2% | ? | / | 5%
C=CCc1cc(Cl)ccc1OCCN1CC(C)OC(C)C1 (configuration not stated) | ? | 1 | -2% | 21µM* | ? | -5%
CC(C)(C)c1ccc(C(=O)N2CCC(=O)N([C@H](COCc3ccc(Cl)cc3)Cc3ccccc3)CC2)cc1 | / | / | / | / | -3%[96 µM] | /
O=C(CSc1nnc(COc2cccc3cccnc23)o1)N1CCCC1 | -4% | 14 | -2% | -27% | 0% | 5%
COc1cccc(OCCn2cc(C=O)c3ccccc32)c1 | 17% | -10 | 3.5µM* | ? | / | -31%
CCn1c(=O)c(C(=O)Nc2ccccn2)c(O)c2ccccc21 | 5% | 53 | 16% | ? | -2% | 6%
Cc1ccc(NC(=O)Cc2ccccc2)c(C)c1 | / | / | / | / | 0% | /
O=S(=O)(c1ccccc1)c1nc(-c2cccs2)oc1SCc1ccccc1Cl | ? | / | -2% | ? | 3% | 5%
Cc1ccc(C)c(CS(=O)(=O)c2cn(CC(=O)N3CCC(C)CC3)c3ccccc23)c1 | ? | -18 | -2% | 16µM* | 0% | -32%
Oc1ccccc1C=NNC(=S)NC1CC2C=CC1C2 (configuration not stated) | ? | 118 | ? | ? | / | -43%
COc1cccc([C@@H]2Oc3ccc(Br)cc3C[C@H]2OC(=O)NCCc2ccc(OC)c(OC)c2)c1 | / | / | / | / | 7% | /
Cc1ccc2c(c1)CCCN2CC(=O)Nc1cc(S(=O)(=O)N2CCCC2)ccc1Cl | 21µM* | 12 | -25% | 15µM* | 8% | -32%
O=C(Nc1cccc2cccnc12)c1csc(COCCO)n1 | 23µM* | ? | -14% | 13µM* | / | -36%

Bioassay records deposited in PubChem BioAssay by National Center for Advancing Translational Sciences (NCATS).
